Lmaj promast = inhibitors of Leishmania major promastigote growth. Leishmania major promastigotes, resazurin fluorescence viability. inhibition, % at 10 µM. 200,000 compounds, 9% hits; in the data active = inhibition above about 50%;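 also: promastigotes grown with compound for 44 hours at 28 °C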
PTEN del growth = growth suppressors of cells with PTEN tumor suppressor deletion. HCT116 PTEN-null viability, CellTiter-Glo, 60 h; active compounds read low. viability, % at 10 µM. 140,000 compounds, 1.2% hits;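 active = viability at or below a set limit, 4 SD under the median of all tested compounds, cut at about 3.7% in these data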;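 also: PTEN knockout HCT116 line with beta catenin targeted HCT116 as companion control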
INS promoter inh = TRM-6 insulin promoter activity inhibition; TRM-6 cells (human fetal islet line), insulin promoter-eGFP reporter, imaging; reporter expression induced with tamoxifen; inhibition, % at 2 µM; 130,000 compounds, 0.9% hits; AID 1273;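 active = inhibition above the mean plus 3 SD, with well images judged a real hit on visual review, cut at about 60% in these data, passing the limit was not always enough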
ROMK primary = modulators of human ROMK potassium channel; P48048; Tet-inducible ROMK, thallium flux fluorescence; actives lie on both sides; B-score at 10 µM; 130,000 compounds, 2% hits; AID 1918;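 active = signal ratio slope over the read window, or its plate-corrected B-score, at least 3 SD from the plate mean, either direction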;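 also: B-score of the F/F0 ratio slope over 7 to 12 s after thallium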
bCat KO growth = beta-catenin-lacking colon tumor cell growth suppression; 140,000 compounds, 1.5% hits; viability, % at 10 µM; AID 818; HCT116 beta-catenin knockout viability, CellTiter-Glo, 60 h; active compounds read low;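 active = viability at or under a set limit, the compound median less 4 SD, cut at about 6% in these data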;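 also: 0% = Hyamine 1622 control at 20 µM and 100% = untreated cell control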
p97 ATPase inh = inhibitors of human p97 ATPase; AID 1481; P55072; 220,000 compounds, 0.42% hits; inhibition, % at 8 µM; recombinant p97 ATPase, Kinase-Glo ATP luminescence, 3 h; in the data active = inhibition above about 15%;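 also: 0% = DMSO vehicle and 100% = wells lacking enzyme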
An asterisk follows results filed as active; . = no result given. The list is not random: actives were taken first. Their share in the collection is about 10%.

SMILES	Lmaj promast	PTEN del growth	INS promoter inh	ROMK primary	bCat KO growth	p97 ATPase inh
Cc1cc(Nc2nc3ccccc3nc2Cl)n(-c2ccccc2)n1	13	15	-38	1	21	2
CN(C)c1ccc(S(=O)(=O)N2CCCCC2)cc1NC(=O)COc1ccccc1F	.	.	.	.	.	-7
Cn1c(SCC(=O)N2CCc3ccccc3C2)nnc1-c1cccs1	78*	90	-3	.	92	-1
Clc1ccc(OCc2nn3c(C4CCCCC4)nnc3s2)cc1	-6	78	.	.	90	0
CCCCNC(=O)/C(C#N)=C/c1ccc(-c2ccc(S(=O)(=O)N3CCOCC3)cc2)o1	7	100	-5	.	92	5
CC(C)[C@H](NC(=O)CCCn1nnc2ccccc2c1=O)C(=O)O	.	.	.	.	.	5
Cc1ccc(N/N=C(\C#N)C(N)=S)cc1C	50*	.	.	-1.1	.	2
CCC(CC)C(=O)NCCCN1CCOCC1	-1	94	-21	0.29	91	9
CC[n+]1c(/C=C/Nc2ccccc2)sc2ccccc21	99*	56	.	-1.4	52	1
COC(=O)C1=C(C)NC(=S)NC1c1ccc(-c2cc(Cl)ccc2Cl)o1 (stereo unspecified)	.	.	.	.	.	-2
COc1cccc(CC2(CO)CCCN(Cc3cnn(-c4ccccc4)c3)C2)c1 (stereo unspecified)	90*	.	.	-1	.	-3
O=C(c1cnc2n(c1=O)CCS2)N1CCN(C(c2ccccc2)c2ccc(Cl)cc2)CC1 (stereo unspecified)	58*	59	.	.	62	3
CC(NC(=O)C(=O)NN=C1CCCCCCCCCCC1)c1ccccc1 (stereo unspecified)	-9	104	.	.	97	1
COc1ccccc1NC(=O)C(=O)N/N=C/c1ccc([N+](=O)[O-])s1	100*	.	.	0.17	.	5
CCOC(=O)CSC1=C(C#N)C(c2ccco2)C(C(=O)Nc2cccc(C(F)(F)F)c2)=C(C)N1 (stereo unspecified)	5	62	-350	.	75	-4
Fc1ccc(C2CCCN2Cc2nc(CC3CC3)no2)cc1 (stereo unspecified)	57*	.	.	-0.081	.	0
O=C(NCCNc1ccc([N+](=O)[O-])cc1C(F)(F)F)c1ccccc1F	42	75	-19	.	84	-2
COc1ccc(NC(=O)C2CCN(S(=O)(=O)c3cccnc3)CC2)cc1Cl	-10	99	-5	-0.29	95	6
Cc1cccc(N2CCN(C(=S)Nc3ccc4nc5n(c(=O)c4c3)CCCCC5)CC2)c1C	20	.	-11	0.88	.	4
Cc1cc(C)n2nc(SCc3cc(=O)oc4ccc5ccccc5c34)nc2n1	40	96	.	-0.48	91	1
O=C(/C=C/c1ccc(Cl)c([N+](=O)[O-])c1)Nc1ccc(N2CCCC2)c(Cl)c1	79*	54	-54	.	75	3
CC(=O)c1nc(N2C(=O)CC(Cc3ccccc3)C2=O)sc1C (stereo unspecified)	-1	93	15	.	89	-1
CC(C)=CC(=O)N1CCC(N2CCC(C(=O)N3CCOCC3)CC2)CC1	-2	.	.	.	.	0
COc1ccc([N+](=O)[O-])cc1C(=O)Nc1ccc(Cc2ccncc2)cc1	1	.	.	-0.13	.	1
COc1cccc(C2/C(=C(\O)c3ccc4c(c3)OCCO4)C(=O)C(=O)N2CCCN(C)C)c1OC (stereo unspecified)	-8	.	0	.	.	0
SMILES	Lmaj promast	PTEN del growth	INS promoter inh	ROMK primary	bCat KO growth	p97 ATPase inh
COc1ccc(C(C(=O)NC2CCCC2)N(CCN(C)C)C(=O)c2snc(C(N)=O)c2N)cc1 (stereo unspecified)	-6	93	.	.	103	1
CCCCCC(=O)O[C@]1(C(C)=O)CC[C@H]2[C@@H]3CCC4=CC(=O)CC[C@]4(C)[C@H]3CC[C@@]21C	34	7	43	.	4.8*	-2
CCc1nnc(NC(=O)c2cc(-c3ccccc3)nn2-c2ccccc2)s1	5	78	-28	.	80	-7
CC(=O)c1sc(-c2ccccc2)cc1NS(=O)(=O)c1ccccc1	.	.	.	.	.	-11
CC1C2=C(CCCC2=O)N(c2cccc3ccccc23)C2=C1C(=O)CCC2	55*	.	-16	0.13	.	1
O=C(NC(Cc1ccccc1)C(=O)NC(Cc1ccccc1)C(=O)O)c1ccccc1 (stereo unspecified)	57*	.	.	0.011	.	3
N#Cc1ccc(C(=O)Nc2cc(S(=O)(=O)N3CCCC3)ccc2OCC(F)(F)F)cc1	59*	99	41	-0.51	86	2
O=C1Nc2cc3c(cc2Sc2ccccc21)OCCO3	-9	95	90*	.	101	2
CCn1nc([N+](=O)[O-])c2c(-c3nc4ccccc4o3)c(N)n(CCCOC)c2c1=O	-3	.	43	.	.	5
COC(=O)Cn1c(=NC(=O)c2ccc([N+](=O)[O-])s2)sc2cc(Br)ccc21	100*	8	-25	-0.31	15	7
FC(F)Sc1ccc(N=C2NN=C(c3ccc4c(c3)OCCO4)CS2)cc1	55*	12	14	.	15	5
CCOC(=O)C1(CCOc2ccccc2)CCN(Cc2ccc(COC)o2)CC1	66*	.	.	-0.28	.	3
COC(=O)C1=C(N)Oc2c(oc(CO)cc2=O)C1c1ccc(F)cc1 (stereo unspecified)	.	.	.	-0.78	.	-1
CCOC(=O)CSc1nc(-c2ccccc2)ns1	-8	.	-75	0.32	.	1
Cc1cc(N2CCOCC2)nc(NCc2ccccc2)n1	9	75	-14	.	93	0
CCCN(CCC)c1nc(N)nc(-c2cc(Cl)ccc2OC)n1	58*	83	-83	-0.062	82	-6
N#Cc1cc2c(nc1Cl)CCCC2	73*	110	27	0.047	99	4
CCCCCCSC1=C(C#N)C(c2ccccc2)CC(=O)N1 (stereo unspecified)	-3	106	.	-0.77	93	-2
CC(=O)Nc1nc(C)c(-c2csc(Nc3cccc([N+](=O)[O-])c3)n2)s1	97*	1.7*	36	0.4	1.8*	2
O=C(O)C1Nc2c(O)cc(Cl)c([N+](=O)[O-])c2C2C=CCC12 (stereo unspecified)	-10	.	0	2.1	.	54*
CC(C)OC(=O)c1ccc(NC(=O)c2ccccc2)cc1	39	85	-23	-0.5	82	-2
COc1cccc(-c2csc(N3CCN(C(=S)Nc4ccccc4OC)CC3)n2)c1	93*	94	.	.	83	1
Cc1ccc(NC(=O)CCCN2C(=O)/C(=C/C=C/c3ccccc3)SC2=S)cc1	3	2.4*	20	1.3	7	8
Cc1cccc(NC(=O)CCN2CC(C)OC(C)C2)c1 (stereo unspecified)	89*	101	-45	.	104	3
O=c1c2nnn(Cc3ccccc3)c2ncn1-c1ccccc1	-6	104	20	.	96	3
CN1CCN(Cn2cc(/C=C/C(=O)c3ccccc3)c3ccccc32)CC1	50	83	-18	0.36	74	-1
OCCN=c1cc(-c2ccccc2)oc2ccc(Cl)cc12	84*	21	26	.	19	3
Cc1cc(C(=O)CSc2cccc[n+]2[O-])c(C)n1-c1ccc(Br)cc1	95*	.	.	1.4	.	3
O=C(NCc1nc2ccccc2[nH]1)C1=C[C@@H](C2CCCCC2)C[C@@H](OCc2ccc(CO)cc2)O1	74*	.	.	.	.	4
COc1ccc(Nc2nnc(-c3ccc(O)cc3)c3ccccc23)cc1C(N)=O	-3	.	.	-0.26	.	8

From PubChem BioAssay
